From PubChem BioAssay
ClpP mod: qHTS Assay for Activators of ClpP; Potency, µM (highest dose often 57.5 µM), for the others: at the top dose activity change, negative = active; purified B. subtilis ClpP, FRET peptide cleavage, 20 min; AID 651965, 2013; 1.9% of 340,000 active; active = well fitted falling curve with a large enough effect; inconclusive = small, poorly fitted or top-dose-only effect; inactive = no such curve, though single readings can be large or run the other way; also: the source files actives as falling curves though it sought activators and does not explain the sign; nearly all actives have a fitted effect of over 65% in size
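FRET quenching reversal measured ClpP activation: 10 microg/mL B. subtilis ClpP at pH 8 with the FRET-FV decapeptide, read at 430 nm after 320 nm excitation. The 20-min minus 0-min signal was scaled between DMSO/no-enzyme wells and ADEP (5.8 microM final).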
TDP1 block: blocks human tyrosyl-DNA phosphodiesterase 1 | Q9NUW8 | recombinant TDP1, AlphaScreen DNA substrate cleavage | Potency, µM (series often up to 130 µM), without a hit: at the highest dose activity change, negative = inhibition, most hits filed as inhibitors | 0.28% of 350,000 active | AID 485290; also: % is scaled to controls: 0 for no effect and ±100 for the full control effect; nearly all actives have a fitted effect of over 40% in size
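Recombinant human Tdp1 (E. coli-expressed, 1 nM final) preincubated with compounds 15 min at room temperature, then 5'-biotin/3'-phosphotyrosine-FITC DNA substrate (15 nM final) added for 5 min. AlphaScreen beads (10 ug/ml final) added 10 min; cleavage lowers signal.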
DT40 TDP1 CPT: DT40-hTDP1 cell growth loss with CPT | 12% of 420,000 active | chicken DT40 Tdp1-/-;hTDP1 cells + 20 nM CPT, ATP luminescence, 48 h | Potency, µM (top dose mostly 46.2 µM), for inactives: at the top dose activity change, negative = growth inhibition, most hits filed as inhibitors; also: % is scaled to controls: 0 for no effect and ±100 for the full control effect; nearly all actives have a fitted effect of over 55% in size
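Chicken DT40 Tdp1-/- cells complemented with human TDP1, 400 cells/well, exposed to compounds plus 20 nM camptothecin for at least 48 h at 37 C; viability read as ATP content by CellTiter-Glo luminescence.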
TDP1 cell noCPT: qHTS for Inhibitors of human tyrosyl-DNA phosphodiesterase 1 (TDP1): qHTS in cells in absence of CPT; DT40 Tdp1-/- hTDP1 cells, no CPT, ATP luminescence, 48 h; Potency, µM (top dose mostly 46.2 µM), for the others: at the top dose activity change, negative = growth inhibition, actives largely listed as inhibitors; 15% of 420,000 active; AID 686978, 2013; also: % is scaled to controls: 0 for no effect and ±100 for the full control effect; nearly all actives have a fitted effect of over 55% in size
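Seeded 400 DT40-hTDP1 cells/well (vehicle DMSO, no 20 nM CPT); pinned compounds; ≥48 hr at 37 °C; CellTiter-Glo luminescence as viability measure.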
The depositor's hits bear a star; ? = inconclusive; / = not tested or not shown; ! = not confirmed by another sample; [ ] = remark or other dose. Most compounds without a hit are left out; they make up all but 17% or so of the library. Unless noted, calls follow the shape of the dose curve; as a rule, active = well fitted curve in the direction sought with a large enough effect; inconclusive = small, poorly fitted or top-dose-only effect, or another doubt; inactive = no such curve, though single readings can be large; an effect the other way counts as inactive or inconclusive. Potency is read from the fitted curve at half-maximal effect.

SMILES | ClpP mod | TDP1 block | DT40 TDP1 CPT | TDP1 cell noCPT
Cc1nc(SCC(=O)NNC(=O)c2cccs2)[nH]c(=O)c1C | / | 8.6% | -17.1% | -16.0%
CC(c1ccccc1)C1CC(=O)N(Cc2ccco2)C1=O (centres undefined) | 2.6% | 5.5% | ? | 20.6µM*
CCOC(=O)c1cn(CC(=O)Nc2cccc(Cl)c2C)nn1 | 35.5µM*! | 4.7% | 3.7% | 8.2%
CN1C(C(=O)Nc2ccc(F)cc2F)=CC(c2ccco2)=NS1(=O)=O | -0.7% | 8.6% | ? | -27.7%
CCOC(=O)Cn1c(C)nc2c(C(=O)OCC)sc(C)c2c1=O | 31.6µM* | 5.4% | -0.2% | -4.3%
Cc1ccc2nc3c(cc(C#N)c(=O)n3-c3nccs3)c(=O)n2c1 | 2.51µM* | -9.4% | -18.6% | -18.5%
COc1ccccc1Nc1c2ccccc2nc2ccccc12 | -2.6% | / | 16.4µM* | 16.4µM*
Cn1cc(-c2nc3cnc(Oc4ccccc4)nc3n(Cc3cccs3)c2=O)c2ccccc21 | / | / | -15.5% | -3.9%
Brc1ccc(-c2cn3c(n2)CCc2ccc4cccnc4c2-3)cc1 | 28.2µM* | 7.8% | 15.7% | -21.1%
CC(/C=N/n1c(-c2ccco2)n[nH]c1=S)=C\c1ccco1 | -3.4% | -3.2% | -13.7% | 4.3%
CCCn1c2ccccc2c2cnn(CC(=O)N(C)c3ccc(F)cc3)c(=O)c21 | 5.2% | 2.5% | 18.4µM* | 18.4µM*
COCCNC(=O)C(NC(=O)C1CCC(C)CC1)C(C)C (centres undefined) | -0.4% | -1.8% | -1.8% | -5.4%
O=C1CCCN2N=C(SCC(=O)Nc3ccc(F)cc3F)SC2=N1 | / | 0.6%[0.0935 µM] | ? | ?
C/C(=N\NC(=O)C(C)n1nc(C)c([N+](=O)[O-])c1C)c1ccccc1O (centres undefined) | -4.4% | 0.0% | 4.11µM* | 1.84µM*
Cc1ccc(C)c(C(=O)Cn2c(NCCO)nc3ccccc32)c1 | -0.2% | / | ? | -3.9%
CCCC(=O)Nc1ccc2nc(SCc3ccc(C)cc3)sc2c1 | 4.2% | 0.5% | -1.8% | ?
CC(=O)c1cccc(NC(=O)c2sc3nc4n(c(=O)c3c2C)CCCCC4)c1 | -0.5% | 2.0% | ? | 23.1µM*
N#CC(C#N)=NNc1ccc(S(=O)(=O)N2CCCCC2)cc1 | -2.2% | 8.2% | ? | 16.4µM*
COc1ccc2cc(C3NC(=O)c4ccccc4N3)c(Cl)nc2c1 (centres undefined) | 0.0% | 3.7% | -18.1% | ?
CCCCNc1nc(C)nc2c1nc(-c1ccccc1)n2CC(C)(C)CN(C)C | / | 7.5% | / | /
Cc1cc(C)cc(N2C(=O)CC(c3ccc(C(F)(F)F)cc3)C3=C2COC3=O)c1 (centres undefined) | -3.1% | -0.6% | 5.2% | 2.8%
COCCCNC(=O)C[C@@H]1C[C@@]2(C(=O)OC)CC(C)(C)CC=C2N(Cc2cccc3ccccc23)C1=O | -0.3% | / | ? | ?
COc1cc(-c2nc(S(=O)(=O)c3ccc(Cl)cc3)c(N3CCOCC3)o2)cc(OC)c1OC | -2.2% | 6.8% | ? | 16.4µM*
COc1ccc(-c2cn3nc(SCC(=O)Nc4cccc(C)c4C)ccc3n2)cc1 | -5.6% | 2.7% | 14.6µM* | ?
CC(C)NC(=O)c1cc2c(Cl)nc3ccccc3c2s1 | -3.6% | 4.6% | -27.0% | ?
SMILES | ClpP mod | TDP1 block | DT40 TDP1 CPT | TDP1 cell noCPT
Cc1cc(C(=O)Nn2c(-c3ccc(Br)cc3)nc3ccccc3c2=O)ccc1[N+](=O)[O-] | / | 5.8% | 29.1µM* | ?
OC/C=C/c1ccccc1 | / | 0.0% | -4.4% | -4.2%
COc1ccccc1CNS(=O)(=O)c1ccc(F)c(C(=O)Nc2cc(Cl)ccc2OC)c1 | ? | 5.2% | ? | ?
CCCC[C@@H]1CCCO[C@@](C(=O)NCc2ccccn2)(C(F)(F)F)C1 | -1.4% | 10.9% | 18.4µM* | ?
COc1ccc(-c2nc(NC(=O)c3ccc(OCC(=O)N4CCOCC4)c(OC)c3)sc2C)cc1 | -7.4% | 9.1% | 23.1µM* | 18.4µM*
CCOc1cc(CN2CCN(c3cccc(C(F)(F)F)c3)CC2)ccc1OC | -1.4% | -1.4% | ? | 16.4µM*
CC(C)(C)C(=O)Nc1ccccc1N1CCN(C(=O)c2ccc(Cl)cc2)CC1 | 5.1% | 4.5% | ? | ?
CCCCS(=O)(=O)N[C@@H](Cc1ccc(OCCCCC2CCNCC2)cc1)C(=O)O | / | / | 3.4% | -2.6%
COc1ccc(CN(C)C[C@@H]2OCc3cnnn3CCCC(=O)N([C@H](C)CO)C[C@H]2C)cc1 | -2.1% | / | 9.6% | 5.4%
CC(=O)c1ccc(OCC(=O)Nc2nnc(C3CC3)s2)cc1 | -0.7% | / | -29.7% | -21.0%
C/C(=N\N=C(N)N)c1cccc(Cl)c1 | 0.3% | -7.2% | 16.4µM* | 8.2µM*
COc1ccccc1N(C)S(=O)(=O)c1ccc(C(=O)N2CCCc3ccccc32)cc1 | / | / | 20.6µM* | 23.1µM*
Cc1ccc(C(Nc2ccccn2)c2ccc3cccnc3c2O)cc1 (centres undefined) | -2.7% | / | 20.6µM* | 5.8µM*
O=C(NC1CCC(O)CC1)c1ccc(Br)o1 (centres undefined) | 0.9% | -0.5% | 21.7% | -5.3%
O=S(=O)(Cc1ccccc1)N1CCCC(c2nc(-c3ccc(F)cc3)no2)C1 (centres undefined) | -0.8% | -7.7% | -26.2% | 18.4µM*
CCOc1ccc(OCC)c(NC(=O)C2CCCN(S(=O)(=O)c3cc(Br)cc4c3N(C(=O)CC)CC4)C2)c1 (centres undefined) | -0.2% | 6.4% | ? | ?
O=C(Nc1cc(S(=O)(=O)N2CCOCC2)ccc1N1CCCCC1)c1ccc(Cl)cc1 | -8.5% | 1.8% | 18.4µM* | 13µM*
O=[N+]([O-])c1c(Nc2cccc(O)c2)cc(Cl)c2nonc12 | / | / | 1.84µM* | 1.84µM*
CCCS(=O)(=O)NCCc1csc2nc(-c3ccc(OC)cc3)nn12 | 1.3% | 7.8% | ? | ?
COc1ccc(-n2c(COc3cccc4ccccc34)nnc2SC(C)C(=O)O)cc1 (centres undefined) | / | 2.8% | 15.8% | ?
